Reference: PubChem BioAssay (NCATS)
“And” between values parts separate entries of the source, which are not always exact repeats. Equal entries are not always repeated. Records with an inconclusive call do not appear. The source made the active and inactive calls. Unless noted, the call rests on the fitted dose curve; in most records, active means well fitted curve in the direction sought with a large enough effect; inconclusive means small, poorly fitted or top-dose-only effect, or another doubt; inactive means no such curve, though single readings can be large; an effect the other way counts as inactive or inconclusive.

Experiments:
[1] = molecular target: Lysosomal acid glucosylceramidase (Homo sapiens) (UniProt P04062); assay: Glucocerebrosidase-p2 (AID 348; in the data active means potency below about 10 µM; further: potency means the concentration at half of the fitted maximal effect); settings: purified GBA, blue fluorogenic substrate, 40 min
Method in brief: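 Normal human glucocerebrosidase (0.2 nM) with blue fluorogenic substrate (80 uM final) in citrate/phosphate pH 5.9 with 10mM sodium taurocholate, 0.01% tween-20; 40 min RT, NaOH/glycine stop; fluorescence Ex 365/Em 440; AC50 from a titration from 0.6 nM upwards.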

[2] = molecular target: Cytochrome P450 1A2 (Homo sapiens) (UniProt P05177); assay: p450-cyp1a2 (AID 410; calls by dose curve; further: potency means the concentration at half of the fitted maximal effect)
Method in brief: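 Read-out is luminescence from luciferin produced by CYP1A2 demethylation of Luciferin-ME (100uM, at Km). Detection reagent stopped the 60 min NADPH-dependent reaction; signals were normalized to 57 uM furafylline.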

[3] = NFAT Signaling Pathway (AID 444; active means well fitted curve in either direction with a large enough effect, not every such curve was filed as active;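 further: carbachol stimulus at about its EC50 of 1 µM final; on the % scale 0 is the no-effect control and ±100 the full control effect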); settings: Jurkat NFAT-bla M1, carbachol, beta-lactamase ratio, 5 h; at 7.69 µM (top of the series) unless noted
Method in brief: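 Jurkat cells carrying an NFAT-driven β-lactamase reporter and co-transfected muscarinic M1 receptor were treated with compound plus carbachol (1 uM final, an EC50 level) for 5 h at 37 °C. CCF4 loading followed for 1 h at RT; 460/530 nm ratio gave %activity.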

[4] = Stat Signaling Pathway (AID 446; active means well fitted curve in either direction with a large enough effect, not every such curve was filed as active;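 further: ME-180 cervical cancer cells given 40 pM IL-6 alongside compound; SIE-controlled beta-lactamase reporter measured as 460/530 nm FRET emission ratio; on the % scale 0 is the no-effect control and ±100 the full control effect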); settings: ME-180 SIE beta-lactamase reporter, IL-6 stimulated, 5 h; at 7.69 µM (top of the series) unless noted
Method in brief: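 Normalization used AC90 stimulation (300 pM IL-6) and AC90 inhibition (125 nM pan-JAK inhibitor at 40 pM IL-6). The underlying signal is SIE-driven beta-lactamase in ME-180 cells after 5 h IL-6 exposure with compound.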

[5] = molecular target: Glucocorticoid receptor (Homo sapiens) (UniProt P04150); assay: GR-GFP Redistribution (AID 450;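 active means compounds whose dose series gives a full or clear partial fitted curve of increased nuclear translocation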; further: potency means the concentration at half of the fitted maximal effect); settings: U2OS GR-GFP nuclear translocation, laser cytometry, 2 h
[6] = molecular target: Glucocorticoid receptor (Homo sapiens) (UniProt P04150); assay: GR-EFC Redistribution (AID 451; calls by dose curve; further: potency means the concentration at half of the fitted maximal effect); settings: CHO-K1 GR-EFC translocation, beta-gal luminescence, 2 h
Method in brief: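 CHO-K1 cells stably expressing nuclear-localized β-gal enzyme acceptor and GR fused C-terminally to the enzyme donor fragment; ligand-driven nuclear translocation restores β-gal by complementation. Compounds titrated up to 46 uM final, 2 h at 37 °C; luminescence read.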

[7] = molecular target: Mitogen-activated protein kinase 10 (Mus musculus) (UniProt Q61831); assay: JNK3 AlphaScreen Assay (AID 530; active means well fitted curve in either direction with a large enough effect, not every such curve was filed as active;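 further: kinase came from lysate of stimulated human HepG2 cells; signal reports phosphorylation of biotinylated GST-cJun 1-79 at Ser73 with 10 µM ATP; on the % scale 0 is the no-effect control and ±100 the full control effect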)
Method in brief: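 Biotinylated GST-cJun(1-79) served as substrate for JNK3 in HepG2 lysates stimulated with IL-1beta and TNF-alpha. ATP was 10 uM final, pH 7.6. Ser73 phosphorylation was quantified by AlphaScreen (680 nm excitation).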

[8] = molecular target: Cytochrome P450 3A4 (Homo sapiens) (UniProt P08684); assay: qHTS Assay for Inhibitors and Substrates of Cytochrome P450 3A4 (AID 884); further: nearly all actives have a fitted effect of over 50% in size; further: potency means the concentration at half of the fitted maximal effect
Method in brief: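 Luminescent readout of luciferin produced by CYP3A4 (20 nM) dealkylation of Luciferin-PPXE, 25 uM (its KM). NADPH-driven reaction ran 60 min at RT after 10 min compound preincubation; data scaled to 57 uM ketoconazole as 100% inhibition.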

[9] = molecular target: Cytochrome P450 3A4 (Homo sapiens) (UniProt P08684); assay: qHTS Assay for Activators of Cytochrome P450 3A4 (AID 885); further: nearly all actives have a fitted effect of over 65% in size
Method in brief: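 Human CYP3A4 dealkylates Luciferin-PPXE to luciferin, which luciferase detection converts to light. Substrate was at its KM (25uM), buffer 200mM KPO4, reaction 60 min at RT.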

[10] = molecular target: Cytochrome P450 2C19 (Homo sapiens) (UniProt P33261); assay: qHTS Assay for Inhibitors and Substrates of Cytochrome P450 2C19 (AID 899); further: nearly all actives have a fitted effect of over 60% in size; further: potency means the concentration at half of the fitted maximal effect
Method in brief: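 Human CYP2C19 (5nM) with Luciferin-H EGE at 10uM (its KM) in 50mM KPO4 was preincubated with compound for 10 min at 37C. NADPH regeneration started a 60 min 37C reaction. Luciferin was read by luminescence, normalized to 57uM ketoconazole.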

[11] = qHTS Assay for Lipid Storage Modulators (AID 1519; calls by dose curve); settings: Drosophila S3 cells, BODIPY lipid droplet/cell ratio, laser cytometry, cells loaded with oleic acid
Method in brief: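 Cells seeded at 5,000 per well were treated with compounds over a concentration series and loaded with oleic acid (400 uM, as added). Lipid droplet fluorescence (488 nm excitation, 500-530 nm channel) was read by laser-scanning cytometry and normalized to 20 uM Triacsin C.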

[12] = molecular target: Dual specificity protein kinase CLK4 (Homo sapiens) (UniProt Q9HAZ1); assay: qHTS Assay for Inhibitors of CDC-like Kinase 4 (Kinase-Glo Assay) (AID 1770); further: potency means the concentration at half of the fitted maximal effect; nearly all actives have a fitted effect of over 65% in size
Method in brief: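 Recombinant human Clk4 (25 nM) phosphorylated RS repeat peptide (100 uM) with 1 uM ATP in Tris pH 7.5/MgCl2/EGTA/DTT/Triton buffer for 4.5 h at room temperature. Residual ATP was quantified by Kinase-Glo luciferase luminescence.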

[13] = molecular target: Dual specificity protein kinase CLK4 (Homo sapiens) (UniProt Q9HAZ1); assay: qHTS Assay for Inhibitors of CDC-like Kinase 4 (ADP-Glo Assay) (AID 1771); further: potency means the concentration at half of the fitted maximal effect; nearly all actives have a fitted effect of over 70% in size
Method in brief: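 In this ADP-Glo format, 1 uM ATP and 100 uM RS peptide served as substrates for 25 nM Clk4 in Mg2+/EGTA/DTT/Triton buffer; reactions ran 1 hr at room temperature before luminescent ADP quantification.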

[14] = molecular target: Ubiquitin carboxyl-terminal hydrolase 1 (Homo sapiens) (UniProt O94782); assay: Inhibitors of USP1/UAF1: Pilot qHTS (AID 504865);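 further: rhodamine fluorescence freed from ubiquitin-rhodamine substrate followed over time; top concentration of the series differs between compounds; on the % scale 0 is the no-effect control and ±100 the full control effect; nearly all actives have a fitted effect of over 35% in size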
Method in brief: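 USP1/UAF1 complex (1nM) preincubated with compound 15 min at room temperature, then Ub-Rho substrate (150nM final) added. Fluorescence read kinetically at 480/540 nm, 6 reads every 60 seconds. Buffer: 50mM HEPES pH 7.8, 0.5mM EDTA, 0.1 mg/ml BSA, 1mM TCEP, 0.01% Tween-20.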

[15] = molecular target: Rap guanine nucleotide exchange factor 3 (Homo sapiens) (UniProt O95398); assay: Confirmatory qHTS for antagonist of cAMP-regulated guanine nucleotide exchange factor 3 (EPAC1) (AID 1645880);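 further: plate controls were DMSO only for no effect and full effect of the ATA control for full effect; nearly all actives have a fitted effect of over 55% in size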
Method in brief: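 Released BODIPY-GDP fluoresces less than Rap1-bound BODIPY-GDP; the signal is followed at 480/540 nm at 5-min intervals over 30 min, after 5 min at room temperature. Reactions contain 100 nM EPAC1, 250 nM RAP1B-BODIPY-GDP and 50 uM GDP; results are normalized to ATA and DMSO.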

[16] = molecular target: Rap guanine nucleotide exchange factor 3 (Homo sapiens) (UniProt O95398); assay: Confirmatory qHTS for agonist of cAMP-regulated guanine nucleotide exchange factor 3 (EPAC1) (AID 1645881);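 further: EPAC1 catalysed release of BODIPY-GDP from Rap1B seen as fluorescence loss; 100% = effect of cAMP agonist control; nearly all actives have a fitted effect of over 75% in size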
[17] = molecular target: Rap guanine nucleotide exchange factor 4 (Homo sapiens) (UniProt Q8WZA2); assay: Confirmatory qHTS for agonist of cAMP-regulated guanine nucleotide exchange factor 4 (EPAC2) (AID 1645884);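 further: nucleotide exchange releases bodipy-GDP from Rap1 and this lowers its fluorescence; on the % scale 0 is the no-effect control and ±100 the full control effect; nearly all actives have a fitted effect of over 65% in size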
[18] = molecular target: Rap guanine nucleotide exchange factor 4 (Homo sapiens) (UniProt Q8WZA2); assay: Confirmatory qHTS for antagonist of cAMP-regulated guanine nucleotide exchange factor 4 (EPAC2) (AID 1645885); further: on the % scale 0 is the no-effect control and ±100 the full control effect; nearly all actives have a fitted effect of over 25% in size
[19] = AP1 Signaling Pathway (AID 357; active means well fitted curve in either direction with a large enough effect, not every such curve was filed as active;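 further: ME-180 reporter cells stimulated with EGF at its EC50 level; on the % scale 0 is the no-effect control and ±100 the full control effect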); settings: ME-180 AP-1-bla reporter, EGF-induced, beta-lactamase ratio, 5 h; at 7.69 µM (top of the series) unless noted
Method in brief: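 A ratiometric CCF4 readout (405 nm excitation; 460 and 530 nm emission) quantified AP-1-driven beta-lactamase in ME-180 cells after 5 h with compound and EC50 EGF; AC50 values were derived for activators and inhibitors.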

[20] = molecular target: 3',5'-cyclic-AMP phosphodiesterase 4B (Homo sapiens) (UniProt Q07343); assay: qHTS Assay for Inhibitors of PDE-IV (AID 607; active means well fitted activation curve with a large enough effect in the main read-out, with a control signal flat, not every such curve was filed as active; further: % of control where 0% means no effect)
Method in brief: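 HEK293 ACTOne cells with CNG channel (1000/well), endogenous PDE4; membrane potential dye, compounds up to 22.9 uM final. Fluorescence Ex 535/Em 590; RO 20-1724 (100 uM final) as reference.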

[21] = qHTS Assay for Identification of Small Molecule Agonists for Hypoxia Response Element Signaling Pathway (AID 914; active means well fitted activation curve with a large enough effect in the signal ratio, with a control signal flat, not every such curve was filed as active; the % refers to the signal ratio; further: potency means the concentration at half of the fitted maximal effect); settings: ME-180 (cervical carcinoma) HRE-bla reporter, beta-lactamase ratio, CoCl2, 17 h; activation: stronger effect = higher value
Method in brief: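 A beta-lactamase reporter under hypoxia response element control in ME-180 cells served as the system. Compound titrations plus EC50 CoCl2 ran 17 h at 37 degrees Celsius; AC50 values were fitted from %Activity.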

[22] = Primary qHTS for small molecule stabilizers of the endoplasmic reticulum resident proteome: Secreted ER Calcium Modulated Protein (SERCaMP) assay (AID 1508630); further: on the % scale 0 is the no-effect control and ±100 the full control effect
Method in brief: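 The SH-SY5Y reporter protocol was run at 3 concentrations up to 38.3 uM (primary) or 11 concentrations (follow-up): 16 h compound, 100 nM thapsigargin for 4 h, then extracellular luciferase luminescence.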

[23] = molecular target: Cytochrome P450 2C9 (Homo sapiens) (UniProt P11712); assay: qHTS Assay for Inhibitors and Substrates of Cytochrome P450 2C9 (AID 883); further: on the % scale 0 is the no-effect control and ±100 the full control effect; nearly all actives have a fitted effect of over 60% in size
Method in brief: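 Human CYP2C9 (10nM) hydroxylated Luciferin-H (100uM, at its KM) to luciferin in 25mM KPO4. Compound was preincubated 10 min at 37C, then NADPH regeneration started a 60 min reaction at 37C. Luminescence was read after detection reagent, normalized to 57uM sulphaphenazole.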

[24] = molecular target: Cytochrome P450 2D6 (Homo sapiens) (UniProt P10635); assay: qHTS Assay for Inhibitors and Substrates of Cytochrome P450 2D6 (AID 891);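 further: luciferin methyl ether substrate demethylated by CYP2D6 with NADPH regeneration; on the % scale 0 is the no-effect control and ±100 the full control effect; nearly all actives have a fitted effect of over 60% in size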
Method in brief: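 Luminescent read-out of luciferin formed by 5 nM human CYP2D6 demethylating 30 uM Luciferin-ME EGE (Km level) over 60 min at room temperature after NADPH regeneration addition. Data normalized to full inhibition by 1.43 uM quinidine.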

[25] = Confirmation and Secondary Assay for Modulators of Hemoglobin Beta Chain Splicing at IVS2 654 locus (AID 910);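 further: per-well total GFP intensity by laser scanning cytometry after 2-day treatment; % of control where 0% means no effect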
Method in brief: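 HeLa cells stably carrying EGFP interrupted by mutant beta-globin IVS2-654 intron (CMV-driven) were treated with compound for 2 days at 37C; corrected splicing was scored as total peak GFP intensity per well (488 nm excitation, 500-520 nm emission).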

[26] = Confirmation and Secondary Assay for Modulators of Hemoglobin Beta Chain Splicing at IVS2 705 locus (AID 930);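 further: HeLa cells stably expressing the EGFP-705 splicing reporter; GFP fluorescence per well restored by corrected splicing of the IVS2-705 intron in EGFP; % of control where 0% means no effect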
Method in brief: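 Fluorescence gain (488 nm laser, 500-520 nm PMT) reflects restored correct splicing of a mutant IVS2-705 intron inside EGFP in stably transfected HeLa cells after 2-day compound treatment.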

[27] = measured here: cell count channel max response
[28] = measured here: lipid channel max response

Cytochrome P450 3A4 (Homo sapiens), sequence (P08684 whole entry, looked up): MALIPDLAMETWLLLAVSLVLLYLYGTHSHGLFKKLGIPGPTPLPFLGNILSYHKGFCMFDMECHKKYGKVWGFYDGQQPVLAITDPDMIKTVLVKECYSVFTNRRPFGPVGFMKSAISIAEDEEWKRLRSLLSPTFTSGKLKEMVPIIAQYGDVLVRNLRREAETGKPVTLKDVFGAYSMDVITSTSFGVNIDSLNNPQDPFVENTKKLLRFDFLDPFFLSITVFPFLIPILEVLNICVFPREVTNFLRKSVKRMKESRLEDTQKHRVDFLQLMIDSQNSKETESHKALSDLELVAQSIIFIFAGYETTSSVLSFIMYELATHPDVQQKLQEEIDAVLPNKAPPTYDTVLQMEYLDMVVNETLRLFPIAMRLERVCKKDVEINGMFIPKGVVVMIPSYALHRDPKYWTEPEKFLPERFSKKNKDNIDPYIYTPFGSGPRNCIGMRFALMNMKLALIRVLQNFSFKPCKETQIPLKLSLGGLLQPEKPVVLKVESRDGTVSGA
3',5'-cyclic-AMP phosphodiesterase 4B (Homo sapiens), sequence (Q07343 whole entry, looked up): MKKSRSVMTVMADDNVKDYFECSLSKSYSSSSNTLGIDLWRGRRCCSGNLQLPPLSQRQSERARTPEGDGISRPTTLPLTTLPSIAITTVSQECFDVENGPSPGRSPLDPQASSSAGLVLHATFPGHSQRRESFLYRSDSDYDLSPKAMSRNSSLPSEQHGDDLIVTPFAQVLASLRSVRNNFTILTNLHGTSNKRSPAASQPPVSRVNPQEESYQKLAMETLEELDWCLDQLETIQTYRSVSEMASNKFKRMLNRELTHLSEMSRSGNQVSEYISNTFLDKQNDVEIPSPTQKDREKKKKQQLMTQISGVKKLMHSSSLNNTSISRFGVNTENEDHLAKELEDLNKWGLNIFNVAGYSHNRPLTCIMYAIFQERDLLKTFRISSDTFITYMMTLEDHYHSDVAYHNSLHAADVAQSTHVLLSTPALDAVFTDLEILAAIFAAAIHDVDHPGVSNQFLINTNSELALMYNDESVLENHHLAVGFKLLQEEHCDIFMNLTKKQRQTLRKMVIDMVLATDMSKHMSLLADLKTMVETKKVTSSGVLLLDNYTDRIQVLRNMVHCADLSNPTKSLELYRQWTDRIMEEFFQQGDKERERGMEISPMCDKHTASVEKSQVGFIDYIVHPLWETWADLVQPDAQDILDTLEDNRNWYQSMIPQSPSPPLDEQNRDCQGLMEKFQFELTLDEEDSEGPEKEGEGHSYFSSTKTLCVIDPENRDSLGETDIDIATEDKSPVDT
Rap guanine nucleotide exchange factor 4 (Homo sapiens), sequence (Q8WZA2 whole entry, looked up): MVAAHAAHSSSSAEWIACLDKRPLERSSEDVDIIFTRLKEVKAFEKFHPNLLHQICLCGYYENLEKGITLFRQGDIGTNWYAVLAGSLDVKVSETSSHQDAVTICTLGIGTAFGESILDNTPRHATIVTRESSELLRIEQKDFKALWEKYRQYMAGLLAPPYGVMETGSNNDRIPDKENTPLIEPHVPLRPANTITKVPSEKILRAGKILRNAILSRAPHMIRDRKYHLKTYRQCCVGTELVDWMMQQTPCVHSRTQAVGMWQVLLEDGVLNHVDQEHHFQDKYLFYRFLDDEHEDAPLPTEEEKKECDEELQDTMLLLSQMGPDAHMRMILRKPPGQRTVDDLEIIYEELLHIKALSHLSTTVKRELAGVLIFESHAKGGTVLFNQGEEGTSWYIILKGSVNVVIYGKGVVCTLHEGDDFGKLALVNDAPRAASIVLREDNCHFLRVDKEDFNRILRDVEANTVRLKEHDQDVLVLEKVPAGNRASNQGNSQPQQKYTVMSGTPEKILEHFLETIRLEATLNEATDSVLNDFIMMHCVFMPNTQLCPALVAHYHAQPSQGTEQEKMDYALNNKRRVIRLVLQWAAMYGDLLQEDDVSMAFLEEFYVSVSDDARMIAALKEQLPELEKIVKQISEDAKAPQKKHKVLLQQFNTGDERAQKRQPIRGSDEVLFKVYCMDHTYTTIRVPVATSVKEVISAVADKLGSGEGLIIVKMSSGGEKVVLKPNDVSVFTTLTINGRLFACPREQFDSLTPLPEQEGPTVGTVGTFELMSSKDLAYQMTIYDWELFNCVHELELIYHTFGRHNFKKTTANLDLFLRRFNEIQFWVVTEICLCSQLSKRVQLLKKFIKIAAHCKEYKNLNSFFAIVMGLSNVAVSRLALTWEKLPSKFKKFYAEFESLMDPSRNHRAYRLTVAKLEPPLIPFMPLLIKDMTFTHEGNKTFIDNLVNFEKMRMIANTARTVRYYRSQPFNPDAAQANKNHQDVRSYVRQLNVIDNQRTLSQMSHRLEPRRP
Ubiquitin carboxyl-terminal hydrolase 1 (Homo sapiens), sequence (O94782 whole entry, looked up): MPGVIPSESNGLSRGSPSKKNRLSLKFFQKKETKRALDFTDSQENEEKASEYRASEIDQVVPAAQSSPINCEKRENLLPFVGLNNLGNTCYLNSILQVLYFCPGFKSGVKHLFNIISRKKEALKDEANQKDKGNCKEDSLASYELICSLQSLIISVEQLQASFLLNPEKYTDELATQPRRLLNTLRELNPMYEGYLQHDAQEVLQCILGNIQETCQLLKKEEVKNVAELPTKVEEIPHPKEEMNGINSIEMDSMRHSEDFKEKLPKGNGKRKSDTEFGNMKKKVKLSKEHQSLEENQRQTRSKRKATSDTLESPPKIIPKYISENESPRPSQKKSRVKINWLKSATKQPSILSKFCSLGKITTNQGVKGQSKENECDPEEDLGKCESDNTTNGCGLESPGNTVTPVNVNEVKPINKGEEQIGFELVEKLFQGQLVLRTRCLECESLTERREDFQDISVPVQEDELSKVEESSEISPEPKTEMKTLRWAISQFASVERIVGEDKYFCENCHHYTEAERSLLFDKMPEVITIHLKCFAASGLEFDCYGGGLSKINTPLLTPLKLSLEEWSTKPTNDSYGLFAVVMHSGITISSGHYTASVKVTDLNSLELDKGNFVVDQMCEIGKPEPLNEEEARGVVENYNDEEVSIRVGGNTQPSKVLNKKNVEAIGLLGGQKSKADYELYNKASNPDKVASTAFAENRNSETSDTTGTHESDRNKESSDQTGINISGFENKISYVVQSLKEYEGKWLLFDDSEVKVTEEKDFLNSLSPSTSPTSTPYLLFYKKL
Glucocorticoid receptor (Homo sapiens), sequence (P04150 whole entry, looked up, the tested form may be a part): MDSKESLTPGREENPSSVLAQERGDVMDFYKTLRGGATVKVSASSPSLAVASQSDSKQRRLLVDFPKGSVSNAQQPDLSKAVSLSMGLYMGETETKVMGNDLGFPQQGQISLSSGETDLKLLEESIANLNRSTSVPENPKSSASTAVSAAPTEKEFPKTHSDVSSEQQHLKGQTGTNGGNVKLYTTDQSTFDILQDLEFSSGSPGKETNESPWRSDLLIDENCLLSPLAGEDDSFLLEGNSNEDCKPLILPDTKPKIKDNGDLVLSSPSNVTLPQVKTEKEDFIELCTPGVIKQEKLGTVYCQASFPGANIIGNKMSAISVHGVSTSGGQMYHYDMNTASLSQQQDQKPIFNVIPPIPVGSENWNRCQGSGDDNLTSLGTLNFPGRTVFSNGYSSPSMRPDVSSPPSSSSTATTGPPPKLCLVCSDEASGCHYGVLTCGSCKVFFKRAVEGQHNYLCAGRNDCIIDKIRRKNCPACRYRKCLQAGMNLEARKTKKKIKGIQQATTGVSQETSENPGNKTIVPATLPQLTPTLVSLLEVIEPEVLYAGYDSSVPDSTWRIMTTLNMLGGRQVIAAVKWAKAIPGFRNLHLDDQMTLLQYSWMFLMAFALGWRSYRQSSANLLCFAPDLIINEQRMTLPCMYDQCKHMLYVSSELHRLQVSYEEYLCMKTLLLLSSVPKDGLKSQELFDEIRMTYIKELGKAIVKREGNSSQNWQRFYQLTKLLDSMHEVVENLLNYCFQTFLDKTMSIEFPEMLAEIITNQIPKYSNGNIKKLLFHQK
Rap guanine nucleotide exchange factor 3 (Homo sapiens), sequence (O95398 whole entry, looked up): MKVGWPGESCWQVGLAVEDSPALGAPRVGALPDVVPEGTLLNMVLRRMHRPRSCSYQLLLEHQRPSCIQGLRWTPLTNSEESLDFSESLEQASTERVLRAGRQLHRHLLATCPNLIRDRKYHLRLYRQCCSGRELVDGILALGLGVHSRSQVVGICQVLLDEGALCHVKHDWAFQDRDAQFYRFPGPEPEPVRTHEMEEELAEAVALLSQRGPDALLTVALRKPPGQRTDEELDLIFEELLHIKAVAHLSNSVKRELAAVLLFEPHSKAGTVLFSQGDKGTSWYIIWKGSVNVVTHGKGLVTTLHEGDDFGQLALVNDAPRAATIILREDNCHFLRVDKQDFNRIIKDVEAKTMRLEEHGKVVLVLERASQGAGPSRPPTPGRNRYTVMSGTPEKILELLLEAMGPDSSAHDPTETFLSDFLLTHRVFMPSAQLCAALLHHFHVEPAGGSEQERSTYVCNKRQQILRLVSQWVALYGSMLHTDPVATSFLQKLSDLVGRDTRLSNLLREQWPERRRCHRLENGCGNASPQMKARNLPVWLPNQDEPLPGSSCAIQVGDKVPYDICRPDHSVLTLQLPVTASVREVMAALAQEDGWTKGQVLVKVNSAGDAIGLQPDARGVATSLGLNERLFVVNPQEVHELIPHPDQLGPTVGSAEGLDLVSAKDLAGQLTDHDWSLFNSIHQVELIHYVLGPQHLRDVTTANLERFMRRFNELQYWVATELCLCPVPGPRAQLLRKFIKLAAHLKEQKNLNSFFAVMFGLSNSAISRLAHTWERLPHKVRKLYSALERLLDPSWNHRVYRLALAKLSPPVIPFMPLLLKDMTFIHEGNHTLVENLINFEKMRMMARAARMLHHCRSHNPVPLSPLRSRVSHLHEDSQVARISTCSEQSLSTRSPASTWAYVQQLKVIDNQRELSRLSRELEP

Cc1ccccc1-c1ccc2ncnc(N(C)C)c2c1
Potency [1]: > 11.4 µM (inactive) | Potency [2]: 0.631 µM (active) | activity change, negative = inhibition [3]: 7.63% (inactive) | activity, negative = inhibition [4]: -4.62% (inactive) | Potency [5]: > 46 µM (inactive) | Potency [6]: > 46 µM (inactive) | Potency [7]: inactive | Potency [8]: 3.16 µM (active) | Potency [9]: inactive | Potency [10]: 7.94 µM (active) | activity change, negative = inhibition ([11]; at 57.5 µM (top of the series)): 1.72% (inactive) | max response [11, 27]: -2.12% | max response [11, 28]: -3.73% | Potency [12]: 15.8 µM (active) | Potency [13]: 28.2 µM (active) | Potency [14]: inactive | Potency [15]: inactive | Potency [16]: inactive | Potency [17]: inactive | Potency [18]: inactive

N[C@H](Cn1ccc(=O)c(O)c1)C(=O)O
activity change, negative = inhibition [19]: 2.81% [at 17.2 µM] (inactive) | activity change, negative = inhibition [3]: -2.41% [at 17.2 µM] (inactive) | activity, negative = inhibition [4]: 3.76% [at 17.2 µM] (inactive) | Potency [5]: > 20.6 µM (inactive) and > 46 µM (inactive) | Potency [6]: > 20.6 µM (inactive) and > 46 µM (inactive) | Potency [7]: inactive | Potency [20]: inactive | activity change, negative = inhibition ([11]; at 25.7 µM (top of the series)): -2.4% (inactive) | activity change, negative = inhibition ([11]; at 57.5 µM (top of the series)): -2.6% (inactive) | max response [11, 27]: -5.27% and -11.5% | max response [11, 28]: -7.92% and -12.4% | Potency [14]: inactive

COc1ccc(-n2c(=O)c(-c3cc(F)cc(F)c3)nc3cnc(N4CCNCC4)nc32)cc1
Potency [2]: 12.6 µM (active) | Potency [5]: > 9.22 µM (inactive) | Potency [6]: > 46 µM (inactive) | Potency [7]: inactive | Potency [20]: inactive | Potency [9]: inactive | Potency [21]: 3.16 µM (active) | outcome [22]: inactive

COc1cc2ccc(=O)oc2cc1O
Potency [2]: 5.01 µM (active) and 12.6 µM (active) | Potency [5]: > 20.6 µM (inactive) and > 46 µM (inactive) | Potency [6]: > 20.6 µM (inactive) and > 46 µM (inactive) | Potency [7]: inactive | Potency [20]: inactive | Potency [23]: inactive | Potency [8]: inactive | Potency [24]: inactive | Potency [10]: inactive | Potency [25]: inactive | outcome [26]: inactive | activity change, negative = inhibition ([11]; at 25.7 µM (top of the series)): -4.36% (inactive) | activity change, negative = inhibition ([11]; at 57.5 µM (top of the series)): 6.76% (inactive) | max response [11, 27]: -18% and -2.53% | max response [11, 28]: -21.2% and 0.189% | Potency [14]: inactive | Potency [15]: inactive | Potency [16]: inactive | Potency [17]: inactive | Potency [18]: inactive

O=c1c(-c2ccc(Cl)cc2)nc2cnc(N3CCOCC3)nc2n1C1CC1
Potency [2]: 1.26 µM (active) | activity change, negative = inhibition [3]: -4.43% (inactive) | activity, negative = inhibition [4]: 26.7% (inactive) | Potency [5]: > 9.22 µM (inactive) | Potency [6]: > 46 µM (inactive) | Potency [7]: inactive | Potency [20]: inactive | outcome [22]: inactive
